# Laboratory results reported in PubChem BioAssay (NCI).
# This is part of a sample that, as a whole, favours compounds with a hit. Of some 83,000 tested, about 20% had one in any assay.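 96-well plates, one dose, 48 hours. Percent growth reported; active if below 10.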 A number with no mark means an inactive call. Active and inactive are the calls of the source.
# How the values were obtained:
# Test in all cases: NCI-60 one-dose screen, 48 h (100 = growth as untreated, 0 = no growth, -100 = all killed)
# Conditions in all cases: 10 µM
# NCI-H23 lung = tested on: NCI-H23 lung
# NCI-H226 lung = tested on: NCI-H226 lung
# NCI-H322M lung = tested on: NCI-H322M lung
# HOP-62 NSCLC = tested on: HOP-62 NSCLC
# NCI-H460 lung = tested on: NCI-H460 lung
# HOP-92 NSCLC = tested on: HOP-92 NSCLC
# NCI-H522 lung = tested on: NCI-H522 lung
# A549/ATCC NSCLC = tested on: A549/ATCC NSCLC
# 786-0 renal = tested on: 786-0 renal
# COLO 205 colon = tested on: COLO 205 colon
SMILES,growth (NCI-H23 lung),growth (NCI-H226 lung),growth (NCI-H322M lung),growth (HOP-62 NSCLC),growth (NCI-H460 lung),growth (HOP-92 NSCLC),growth (NCI-H522 lung),growth (A549/ATCC NSCLC),growth (786-0 renal),growth (COLO 205 colon)
CCCCCC(CCC)COC(=O)c1ccc(OC)cc1 (stereo not given),97.4%,88.6%,101%,92.3%,111%,93.7%,90.7%,80.9%,101%,105%
O=S(=O)(NC1c2ccccc2Oc2ccccc21)c1ccccc1,98%,95.3%,91.6%,90.1%,107%,63.8%,31.3%,98.4%,82.1%,95.6%
O=C(Nc1cccc(-c2nc3ccccc3[nH]2)c1)c1cccc(NC(=O)c2ccco2)c1,98%,90.1%,94.1%,73.2%,91.6%,38.8%,98.5%,82.7%,67%,31.4%
CCOC(=O)Cn1nnc(-c2ccc(OCc3ccccc3F)cc2)n1,89%,103%,98.7%,87.1%,102%,75.5%,52.3%,90.8%,97.2%,103%
C#CCn1c(-c2cccc(OCCCCl)c2)nc2c1c(=O)n(C)c(=O)n2C,79.5%,62.5%,92.1%,81.4%,93.5%,49.9%,52%,92%,86.5%,96.8%
O=CNc1c(Cl)cc2c(c1Cl)Cc1cc([N+](=O)[O-])ccc1-2,58.3%,90.1%,78%,67.6%,31.4%,60.6%,44.7%,38.4%,109%,34.4%
CCCCC(CC#N)(CCC)CCC,105%,109%,95.6%,116%,109%,99.7%,97.5%,94.4%,95.5%,106%
N#CCC1CCCC1,115%,107%,111%,92.7%,105%,80%,109%,101%,96.3%,109%
COc1cc(/C=C2\C(=O)Nc3cc(C)c(O)cc32)cc(OC)c1OC,65.2%,79.8%,80%,85.7%,40%,63.6%,41.6%,50.1%,70.1%,69.1%
O=C1/C(=C/c2ccc(O)cc2)CSc2ccc(Cl)cc21,91.3%,82.2%,92.3%,90.9%,96.5%,75.6%,-26.2% (active),86.7%,85.5%,108%
CC(C)c1ncc(CO)n1Cc1c(Cl)cccc1Cl,110%,94.3%,99.7%,103%,103%,93.6%,94.4%,102%,104%,89.6%
COc1cc(C2c3cc4c(cc3C(O)C(CO)C2CO)OCO4)cc(OC)c1OC (stereo not given),43.2%,40.4%,-0.279% (active),40.7%,4.74% (active),65.4%,3.32% (active),47.4%,39.1%,-3.75% (active)
O=C(Nc1cccc(F)c1)Nc1cccc(Cl)c1,89.8%,102%,94.8%,99.6%,56%,76.7%,90.5%,74.7%,94.2%,93.6%
CC(C)=C1CCC(C)C/C1=N\N=C(N)N (stereo not given),105%,97.9%,97.1%,101%,102%,85.8%,90.8%,91.8%,93.3%,108%
COCCOC(=O)NC(=O)Nc1ccc(C(=O)c2ccc(Cl)cc2)cc1,36.2%,46.2%,57.9%,28.5%,23.3%,32.9%,10.7%,41.8%,47%,13.4%
CC(=O)Nc1nc(C)c(C(=O)N/N=C/c2cccn2C)s1,96%,90.7%,150%,109%,109%,56.1%,86%,104%,111%,125%
CC(C)C[C@H](NC(=O)Cn1ccc(Nc2ccccc2)cc1=O)B(O)O,44.1%,-71.1% (active),91.5%,49.5%,77.3%,1.31% (active),-24% (active),71.4%,33.1%,40.8%
O=C1/C(=C/c2ccc([N+](=O)[O-])s2)Oc2ccc(Cl)cc21,-35.5% (active),-56.8% (active),-43% (active),-6.59% (active),-48.8% (active),-71% (active),-70.3% (active),-26.5% (active),-17.3% (active),-69.6% (active)
C[C@]12CC[C@H]3[C@@H](CC=C4C[C@@H](O)CC[C@@]43C)[C@@H]1CC[C@@H]2C(=O)C/C=N/O,86.6%,107%,88.5%,76.8%,97.9%,54.9%,79.4%,89.5%,90.8%,101%
CC(=O)Nc1ccc2c(c1)C(N1CC3CCC(CC3)C1)c1ccccc1-2 (stereo not given),90.7%,85%,115%,96.5%,64.3%,64.2%,108%,85.9%,92.5%,68.6%
O=C(Nc1ccc(CN2CCOCC2)cc1)c1ccc(-c2cc(Cl)ccc2Cl)o1,82.7%,72.5%,51.4%,71.4%,5.58% (active),19.2%,66.7%,57.3%,63%,-82.1% (active)
O=C1/C(=C/c2ccc(O)cc2)Cc2ccc(Cl)cc21,69.5%,68.1%,84.9%,95.3%,84.4%,77.3%,-38.8% (active),85.9%,92.2%,120%
CCN(CC)CCOC(=O)c1ccc(N=Nc2ccc(O)c(OC)c2)cc1,94.5%,90.4%,90.9%,98.8%,110%,94.6%,63.8%,91.1%,95.9%,107%
O=C1c2cc(Cl)ccc2-c2c(O)cc(Cl)cc21,49.3%,94%,109%,89.6%,99.5%,52.8%,76.2%,105%,103%,92%
CN1/C(=C\C(I)C(I)C2=[N+](C)c3ccccc3C2(C)C)C(C)(C)c2ccccc21 (stereo not given),3.16% (active),16.5%,20.9%,5.15% (active),4.27% (active),-25.7% (active),-14.1% (active),11.3%,23.2%,-20.6% (active)
CN1CCN(c2nc(-c3cccnc3)nc3sc4c(c23)CCCCCC4)CC1,93.7%,93.1%,99.3%,85.5%,98%,-2.98% (active),103%,91.2%,92.8%,102%
Cc1cc(OI)c(C(C)C)cc1-c1cc(C(C)C)c(OI)cc1C,94.9%,93.7%,95.9%,84.9%,106%,101%,94.5%,94.3%,103%,114%
C=CCn1c(C)nc2cc(Nc3nc(Nc4ccc5nc(C)n(CC=C)c5c4)c4ccccc4n3)ccc21,-69.2% (active),-47.1% (active),-92.2% (active),-99.5% (active),-84.2% (active),-79% (active),-94.8% (active),-67.1% (active),-70.6% (active),-100% (active)
